From PubChem BioAssay (NCI)
The panel holds about 79,000 compounds, 15% with a hit somewhere; the sample as a whole holds those more often. Calls of active or inactive are those of the source. Rule as the data show it: active = growth inhibition above about 70%; inactive = the rest.

Tests used:
[1] = NCI Yeast Anticancer Drug Screen. Data for the rad50 strain (AID 155);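 also: 0% = growth of vehicle-only cultures of the same strain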; conditions: S. cerevisiae rad50 strain growth inhibition, stronger effect = higher value
How it was run: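 DNA repair mutant yeast, compound exposure, growth read-out; inhibition is taken relative to vehicle.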

[2] = NCI Yeast Anticancer Drug Screen. Data for the mec2-1 strain (AID 157); conditions: S. cerevisiae mec2-1 strain, stronger effect = higher value
How it was run: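 Mutant yeast (mec2-1) grown with compound; growth inhibition relative to vehicle control reported.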

[3] = NCI Yeast Anticancer Drug Screen. Data for the sgs1 mgt1 strain (AID 161);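 also: 0% = growth of cultures given vehicle only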; conditions: S. cerevisiae sgs1 mgt1 strain, stronger effect = higher value
How it was run: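 Growth of a repair-deficient yeast mutant was monitored after compound treatment and expressed as inhibition relative to vehicle-treated cultures.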

[4] = NCI Yeast Anticancer Drug Screen. Data for the cln2 rad14 strain (AID 165);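 also: 0% = growth equal to vehicle treated cultures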; conditions: S. cerevisiae cln2 rad14 strain, stronger effect = higher value
How it was run: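 Readout is yeast growth inhibition versus vehicle-treated controls, using a strain with cln2 and rad14 alterations exposed to compound.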

[5] = NCI Yeast Anticancer Drug Screen. Data for the bub3 strain (AID 167); conditions: S. cerevisiae bub3 mutant strain, stronger effect = higher value
How it was run: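 In this screen, a yeast mutant lacking normal mitotic checkpoint function is challenged with compound. Relative growth versus vehicle gives the inhibition value.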

[6] = NCI Yeast Anticancer Drug Screen. Data for the mlh1 rad18 strain (AID 175); conditions: S. cerevisiae mlh1 rad18 strain growth inhibition, stronger effect = higher value
How it was run: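 Genetically defined yeast (DNA repair-deficient) exposed to compounds; growth inhibition determined relative to vehicle.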

[7] = at 5.0 µM (retest, dose inferred, filed as 0.5)
[8] = at 50.0 µM (retest, dose inferred, filed as 5.0)

Measured: growth inhibition

CC1(C)CCC2(CC1)CC(=O)OC(=O)C2
inactive: [1]; [7] -159% | [1]; [8] -162% | [1]; at 50.0 µM -3.9% | [2]; [7] -50% | [2]; [8] -54% | [2]; at 50.0 µM 18.5% | [3]; [7] -64% | [3]; [8] -62% | [3]; at 50.0 µM 6.6% | [4]; [7] -59% | [4]; [8] -59% | [4]; at 50.0 µM 27.8% | [5]; [7] -71% | [5]; [8] -82% | [5]; at 50.0 µM -3.4% | [6]; [7] -145% | [6]; [8] -117% | [6]; at 50.0 µM 3.95%

COc1ncc(Br)cc1C(=O)NCCc1ccc(S(=O)(=O)NC(=O)NC2CCCCC2)cc1
active: [1]; [8] 96% | [1]; at 50.0 µM 92.8% | [2]; [8] 94% | [2]; at 50.0 µM 95.5% | [3]; [8] 94% | [3]; at 50.0 µM 95.3% | [4]; [8] 96% | [4]; at 50.0 µM 96.2% | [5]; [8] 97% | [5]; at 50.0 µM 94.2% | [6]; [8] 94% | [6]; at 50.0 µM 94.9%
inactive: [1]; [7] 4% | [2]; [7] 5% | [3]; [7] -1% | [4]; [7] 5% | [5]; [7] 18% | [6]; [7] 11%

N#CSc1ccc(O)cc1
inactive: [1]; [7] 0% | [2]; [7] 1% | [3]; [7] 4% | [4]; [7] 3% | [5]; [7] 0% | [6]; [7] 1%
active: [1]; [8] 95% | [1]; at 50.0 µM 94.3% | [2]; [8] 97% | [2]; at 50.0 µM 96.2% | [3]; [8] 97% | [3]; at 50.0 µM 92.6% | [4]; [8] 97% | [4]; at 50.0 µM 93.8% | [5]; [8] 96% | [5]; at 50.0 µM 96.4% | [6]; [8] 95% | [6]; at 50.0 µM 93.3%

CCNC(=S)N/N=C/c1ccccn1
active: [1]; [8] 95% | [1]; at 50.0 µM 81.5% | [2]; [8] 92% | [2]; at 50.0 µM 84% | [3]; [8] 95% | [3]; at 50.0 µM 78.2% | [4]; [8] 95% | [4]; at 50.0 µM 81.2% | [5]; [8] 95% | [5]; at 50.0 µM 82.5% | [6]; [8] 97% | [6]; at 50.0 µM 76.5%
inactive: [1]; [7] -15% | [2]; [7] -42% | [3]; [7] -29% | [4]; [7] -21% | [5]; [7] -15% | [6]; [7] -33%

CC(C)(C)OC(=O)CSC#N
active: [1]; [8] 93% | [2]; [8] 95% | [3]; [8] 96% | [3]; at 50.0 µM 90.5% | [5]; [8] 94% | [6]; [8] 92%
inactive: [1]; [7] 11% | [1]; at 50.0 µM 67.3% | [2]; [7] 16% | [2]; at 50.0 µM 66.2% | [3]; [7] 9% | [4]; [7] 8% | [4]; [8] 39% | [4]; at 50.0 µM 3.75% | [5]; [7] 12% | [5]; at 50.0 µM 69.2% | [6]; [7] 15% | [6]; at 50.0 µM 55.5%

CCOC(=O)CCC(=O)Oc1ccc2c(c1OC(=O)CCC(=O)OCC)C(=O)c1ccccc1C2=O
inactive: [1]; [7] 25% | [2]; [7] 11% | [3]; [7] 50% | [4]; [7] 13% | [4]; at 50.0 µM 66% | [5]; [7] 8% | [5]; at 50.0 µM 60.5% | [6]; [7] 22%
active: [1]; [8] 97% | [1]; at 50.0 µM 87.5% | [2]; [8] 97% | [2]; at 50.0 µM 78.8% | [3]; [8] 98% | [3]; at 50.0 µM 83% | [4]; [8] 97% | [5]; [8] 96% | [6]; [8] 97% | [6]; at 50.0 µM 95%

Cc1ccc(S(=O)(=O)CC(=O)CC(=O)C(=O)Nc2cc(C)ccc2C)cc1
inactive: [1]; [7] -1% | [1]; [8] 4% | [1]; at 50.0 µM 34.2% | [2]; [7] -2% | [2]; [8] -8% | [2]; at 50.0 µM 9.95% | [3]; [7] -2% | [3]; [8] 0% | [3]; at 50.0 µM 17.9% | [4]; [7] -3% | [4]; [8] -1% | [4]; at 50.0 µM 1.85% | [5]; [7] -2% | [5]; [8] -2% | [5]; at 50.0 µM -0.55% | [6]; [7] -2% | [6]; [8] -2% | [6]; at 50.0 µM 12.6%

COC(=O)C(=O)CC(=O)c1cccc(Cl)c1
active: [1]; [8] 99% | [1]; at 50.0 µM 74.5% | [2]; [8] 100% | [2]; at 50.0 µM 77% | [3]; [8] 99% | [4]; [8] 99% | [5]; [8] 99% | [5]; at 50.0 µM 82.7% | [6]; [8] 99% | [6]; at 50.0 µM 74.7%
inactive: [1]; [7] 16% | [2]; [7] 18% | [3]; [7] 18% | [3]; at 50.0 µM 64.2% | [4]; [7] 6% | [4]; at 50.0 µM 21.8% | [5]; [7] 13% | [6]; [7] 12%

CN(C)C(=S)/N=c1\ss/c(=N\C(=S)N(C)C)n1-c1cccc(Cl)c1
active: [1]; at 50.0 µM 95.9% | [2]; at 50.0 µM 95.2% | [3]; at 50.0 µM 94% | [4]; at 50.0 µM 80.8% | [5]; at 50.0 µM 96.2% | [6]; at 50.0 µM 94.2%
inactive: [1]; [7] 6% | [1]; [8] 8% | [2]; [7] 15% | [2]; [8] 2% | [3]; [7] 4% | [3]; [8] 12% | [4]; [7] 4% | [4]; [8] -13% | [5]; [7] 3% | [5]; [8] -4% | [6]; [7] 5% | [6]; [8] 3%

O=C(Cc1ccccc1)NC(C(=O)c1ccccc1)c1ccccc1 (stereo not given)
inactive: [1]; [7] 36% | [1]; [8] 55% | [2]; [7] 21% | [2]; [8] 40% | [2]; at 50.0 µM 31.1% | [3]; [7] 36% | [3]; [8] 47% | [4]; [7] 25% | [4]; [8] 26% | [4]; at 50.0 µM 57% | [5]; [7] 48% | [6]; [7] 35% | [6]; [8] 53%
active: [1]; at 50.0 µM 75.5% | [3]; at 50.0 µM 72.2% | [5]; [8] 72% | [5]; at 50.0 µM 83.2% | [6]; at 50.0 µM 73.7%
